This note sets out measurements from PubChem BioAssay.

A number with no mark means an inactive call. This is one part of the list. Active and inactive are the calls of the source.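 How the source made its calls, unless noted: active means inhibition above a limit from the primary screen, the mean over all compounds plus 3 SD (cut at about 19% in these data); inactive means the rest.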

In test [1] the target is Peroxisome proliferator-activated receptor gamma (Homo sapiens) (UniProt P37231). As to the kind of experiment: retested PPARg-SRC-2 recruitment enhancers – biochemical, HTS, confirmation (AID 1297; in the data active means activation above about 22%;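 further: 0% = vehicle alone and 100% = reference agonist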). As to conditions: biochemical SRC-2 recruitment by PPARgamma; at 8 µM; active compounds read high.
The target is the same in test [2]. As to the kind of experiment: retest of SRC-1 recruitment enhancers for PPARgamma – biochemical, confirmation (AID 1300; in the data active means activation above about 20%;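 further: 0% = vehicle wells and 100% = reference agonist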). As to conditions: PPARgamma–SRC-1 coactivator recruitment biochemical assay; at 8 µM; active compounds read high.
The target in test [3] is Peroxisome proliferator-activated receptor gamma (Homo sapiens) + Nuclear receptor coactivator 3 (Homo sapiens) (UniProt P37231+Q9Y6Q9). As to the kind of experiment: agonists promoting SRC-3 binding to PPARgamma – biochemical, confirmation (AID 1301; in the data active means activation above about 24%;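 further: 0% = vehicle wells and 100% = reference agonist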). To be noted: biochemical PPARgamma-SRC-3 coactivator recruitment, agonist mode; at 8 µM; active compounds read high.
Test [4] has as its target Photoreceptor-specific nuclear receptor (Homo sapiens) (UniProt Q9Y5X4). As to the kind of experiment: corepressor-releasing ligands of human NR2E3 – biochemical, TR-FRET, confirmation (AID 2379; in the data active means activation above about 20%). As to conditions: cell-free NR2E3 corepressor release, 5 h, at 3.98 µM, active compounds read high. A general note: TR-FRET usually uses a lanthanide donor and a delayed reading to cut background.

Test [5] concerns the target Peroxisome proliferator-activated receptor gamma (Homo sapiens) + Nuclear receptor corepressor 2 (Homo sapiens) (UniProt P37231+Q9Y618). As to the kind of experiment: agonists of PPARg-NCOR2 corepressor interaction, counter-screen for NR2E3 agonist project, biochemical, TR-FRET (AID 504787; in the data active means inhibition above about 20%;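 further: 0% = DMSO vehicle and 100% = wells without protein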). As to conditions: TR-FRET PPARg-NCOR2 coregulator interaction, at 3.98 µM, active compounds read high. For orientation: The purpose of a counterscreen is to sort out artefacts and off-target activity.

Test [6] deals with Sphingosine 1-phosphate receptor 4 (Homo sapiens) (UniProt O95977). As to the kind of experiment: blockers of human S1P4 signalling – cell-based, confirmation (AID 1524; in the data active means inhibition above about 30%). As to conditions: S1P4-expressing cell line, antagonist mode, reporter read-out; at 4.98 µM; active compounds read high.
Test [7] concerns the target Sphingosine 1-phosphate receptor 1 (Homo sapiens) (UniProt P21453). As to the kind of experiment: blockade of human S1P1 receptor – cell-based, counter-screen for S1P4 antagonist project (AID 1564; in the data active means inhibition above about 40%;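 further: receptor stimulated with S1P near its EC80; 0% = agonist stimulated wells and 100% = vehicle only wells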). As to conditions: cell-based S1P1 antagonist counterscreen, at 4.98 µM, active compounds read high.
Test [8] concerns the target Galanin receptor type 2 (Homo sapiens) (UniProt O43603). As to the kind of experiment: blockers of human galanin receptor 2 – cell-based, confirmation (AID 866; in the data active means inhibition above about 27%;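 further: cells stimulated with galanin at about its EC80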). As to conditions: GALR2-expressing cells, antagonist mode, at 4 µM, active compounds read high.
Test [9] can be described thus: nonspecific BLA reporter inhibition – CHO NFAT-bla cells, FRET readout, counter-screen for GALR2 antagonist project, confirmation (AID 867;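 active means inhibition above the mean inhibition across tested compounds plus 3 SD, cut at about 27% in these data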;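 further: 0% = 500 nM thapsigargin stimulated wells and 100% = unstimulated BSA only wells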). To be noted: beta-lactamase FRET, thapsigargin-stimulated, at 4.2 µM, active compounds read high.
The target in test [10] is Bcl-2-like protein 1 (Homo sapiens) (UniProt Q07817). As to the kind of experiment: Bcl-xL BH3-peptide displacement, hit confirmation – biochemical, fluorescence polarization, counter-screen for MCL1 inhibitor project (AID 2166;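 active means inhibition above a cutoff equal to the mean inhibition of all tested compounds plus 3 SD, cut at about 30% in these data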). As to conditions: GST-Bcl-xL / FITC-Bim BH3 peptide FP binding; at 10.9 µM; active compounds read high.
The target of test [11] is Induced myeloid leukemia cell differentiation protein Mcl-1 (Homo sapiens) (UniProt Q07820). As to the kind of experiment: MCL1-BIM peptide interaction disruptors – biochemical, fluorescence polarization, triplicate, confirmation (AID 2168;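 active means inhibition above the average of all tested compounds plus 3 SD, cut at about 40% in these data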;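 further: 0% = DMSO wells and 100% = unlabeled Bim-BH3 control peptide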). As to conditions: GST-MCL1 / FITC-Bim-BH3 fluorescence polarization; at 10.9 µM; active compounds read high.
Test [12] addresses Protein phosphatase methylesterase 1 (Homo sapiens) (UniProt Q9Y570). As to the kind of experiment: human PME-1 methylesterase inhibition confirmation – biochemical, fluorescence polarization, FP-Rh probe, triplicate (AID 2171;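 active means inhibition above the hit cutoff set in the earlier primary screen, cut at about 27% in these data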;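 further: 0% = enzyme with DMSO and 100% = wells lacking PME-1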). To be noted: recombinant PME-1, FP-Rh probe fluorescence polarization; at 5.9 µM; active compounds read high.
Test [13] can be described thus: reduced OD of T4-infected AddAB+ E. coli – absorbance, E. coli V3065, T4 phage, triplicate, AddAB inhibitor project, confirmation (AID 488942;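 active means mean inhibition above a set limit taken from the earlier primary screen, cut at about 13% in these data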;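 further: higher means less bacterial growth since AddAB block lets phage replicate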). As to conditions: E. coli V3065 expressing H. pylori AddAB, at 11.9 µM, active compounds read high, T4 phage with gene 2 nonsense mutations.
A short description of test [14]: reduced OD of phage-infected RecBCD+ V66 E. coli – absorbance, mutant T4 phage, counter-screen for AddAB inhibitor project (AID 488955;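 active means mean inhibition above the mean of solvent-only control wells plus 3 SD, cut at about 4% in these data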;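 further: optical density read after an 18 h incubation at 37 °C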). To be noted: OD growth, at 11.9 µM, active compounds read high.
A short description of test [15]: bacterial growth inhibitors – absorbance, counter-screen for AddAB inhibitor project, confirmation (AID 488956; in the data active means inhibition above about 25%). As to conditions: bacterial viability, absorbance (AddAB counterscreen); at 11.9 µM; active compounds read high.
The nature of test [16]: reduced OD of V66 E. coli with T4 gene 2 phage – absorbance, RecBCD inhibitor project, confirmation (AID 651982;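 active means mean inhibition over triplicates exceeding the hit threshold derived in the original primary screen, cut at about 11% in these data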). As to conditions: E. coli V66 + T4 2- phage, growth OD; at 11.9 µM; active compounds read high.
Test [17] can be described thus: bacterial growth inhibition – absorbance, high throughput, counter-screen for RecBCD inhibitor project (AID 651983; in the data active means inhibition above about 20%;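 further: E. coli strain V66 grown with compound alone and no phage infection; 0% = bacteria with DMSO vehicle only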). To be noted: E. coli viability, absorbance (OD) growth; at 11.9 µM; active compounds read high.
Test [18] can be described thus: reduced optical density, T4-challenged addAB+ bacteria – absorbance, E. coli V3065, T4 phage, counter-screen for RecBCD inhibitor project, confirmation (AID 651984;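 active means mean inhibition above the solvent-only control wells' mean plus 3 SD, cut at about 22% in these data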;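 further: higher means less bacterial growth from phage killing when AddAB is blocked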). As to conditions: E. coli expressing H. pylori AddAB + T4 phage, OD growth; at 11.9 µM; active compounds read high; gene 2 mutant T4, recBCD-deleted host.
Test [19] concerns Fam108b (Abhd17b) serine hydrolase [Mus musculus]. As to the kind of experiment: inhibition of Fam108b (Abhd17b) hydrolase – biochemical, fluorescence polarization, triplicate, counter-screen for RBBP9 inhibitor project, confirmation (AID 1978).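 Further: 0% = median of active Fam108b wells and 100% = catalytically dead S170A mutant; inhibitors free the probe so polarization falls as inhibition rises.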 As to conditions: recombinant Fam108b, FP-Rh probe fluorescence polarization; at 9.51 µM; active compounds read high.
Test [20] deals with Protein-arginine deiminase type-4 (Homo sapiens) (UniProt Q9UM07). As to the kind of experiment: protein arginine deiminase 4 blockade, retest – biochemical, fluorescence polarization, confirmation (AID 488796;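 active means mean inhibition across replicates above the hit cutoff set by the earlier primary screen, cut at about 15% in these data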;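 further: inhibitors block active-site labeling by the probe so polarization falls; 0% = PAD4 with probe and DMSO and 100% = probe without PAD4 enzyme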). As to conditions: recombinant PAD4, RCA probe fluorescence polarization; at 6.36 µM; active compounds read high. Background: In fluorescence polarisation assays a small probe gives low polarisation when free and higher when bound to something large.

In test [21] the target is Glutathione S-transferase omega-1 (Homo sapiens) (UniProt P78417). As to the kind of experiment: recombinant GSTO1 blockers, retest – biochemical, fluorescence polarization, triplicate, counter-screen for RBBP9 inhibitor project, confirmation (AID 2176;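 active means inhibition above the primary screen's cutoff, its mean inhibition plus 3 SD, cut at about 35% in these data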;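 further: loss of polarization as inhibitors block binding of rhodamine sulfonate ester activity probe; 0% = GSTO1 with DMSO and 100% = wells lacking GSTO1 enzyme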). As to conditions: recombinant GSTO1, probe fluorescence polarization; at 5.96 µM; active compounds read high.
Test [22] concerns the target Serine protease HTRA1 (Homo sapiens) (UniProt Q92743). As to the kind of experiment: confirming inhibition of human HTRA1 – biochemical, fluorescence polarization, confirmation (AID 540248;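 active means mean inhibition over three repeats above a set limit taken from the earlier primary screen, cut at about 37% in these data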;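 further: 0% = HTRA1 with DMSO and 100% = wells lacking HTRA1; inhibitors block probe binding so polarization drops and inhibition rises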). As to conditions: recombinant HTRA1, FP-rhodamine activity-based probe, at 5.96 µM, active compounds read high.
Test [23] concerns the target (Lyso)-N-acylphosphatidylethanolamine lipase (Mus musculus) (UniProt Q8VD66). As to the kind of experiment: mouse ABHD4 hydrolase blockers, triplicate – biochemical, fluorescence polarization, confirmation (AID 720658;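 active means mean inhibition across replicates above the hit cutoff set in the primary screen, cut at about 30% in these data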;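 further: 0% = wild-type ABHD4 with DMSO and 100% = catalytically dead S159A mutant with DMSO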). To be noted: purified mABHD4, FP-Rh probe fluorescence polarization; at 8.92 µM; active compounds read high.
The nature of test [24]: BSA probe fluorescence interference – biochemical, TAMRA-labeled BSA, counter-screen for TCR-CD3 interaction inhibitor project (AID 652035; in the data active means inhibition above about 23%;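 further: 0% = buffer low control and 100% = reference high control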). To be noted: TAMRA-labeled BSA probe fluorescence counterscreen; at 9.4 µM; active compounds read high.
Test [25] has as its system T-cell receptor (TCR)-CD3 interaction, human. As to the kind of experiment: blockers of TCR binding to CD3 – biochemical, fluorescence, TAMRA-labeled TCR probe, confirmation (AID 652036; in the data active means inhibition above about 19%). As to conditions: TAMRA-labeled TCR probe fluorescence binding assay; at 9.4 µM; active compounds read high.
The nature of test [26]: suppression of KLF5 promoter-driven luciferase – DLD-1 cells, luminescence, confirmation (AID 1834;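 active means inhibition above a set limit taken from the earlier primary screen, cut at about 63% in these data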;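 further: 0% = DMSO wells and 100% = LY294002 at 200 µM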). To be noted: DLD-1 KLF5 promoter firefly luciferase reporter, at 4 µM, active compounds read high.
Test [27] in a line: IEC-6 intestinal cell killing – luminescence, triplicate, cytotoxicity control for KLF5 inhibitor project (AID 1905; in the data active means inhibition above about 23%;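 further: cells exposed to compounds for 48 hours before viability read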). As to conditions: IEC-6 rat intestinal cells, viability luminescence; at 4 µM; active compounds read high.
Test [28] concerns the target Oxysterols receptor LXR-beta (Homo sapiens) (UniProt P55055). As to the kind of experiment: nonspecific reporter activation via LXR – cell-based, luminescence, HEK293, H. contortus campaign, counter-screen for hcDAF-12 agonist project, confirmation (AID 743027;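 active means mean percent activation of the reporter above a cutoff set as the average over tested compounds plus their standard deviation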). To be noted: HEK293 Gal4-LXR tk-luc reporter, 24 h, at 6.8 µM, active compounds read high, normalized: DMSO 0%, positive control 100%.

Test [29] has as its system Nuclear hormone receptor DAF-12 (Haemonchus contortus). As to the kind of experiment: hcDAF-12 luciferase reporter activation, retest – cell-based, luminescence, HEK293, lit1-tk-luc, triplicate, confirmation (AID 743032;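 active means mean activation across triplicate tests above the threshold derived from the earlier primary screen, cut at about 5.5% in these data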;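 further: 0% = DMSO only wells and 100% = 3 µM Δ7-dafachronic acid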). To be noted: HEK293 hcDAF-12 lit1-tk-luc reporter, at 6.8 µM, active compounds read high, % of Δ7-dafachronic acid response.

Bcl-2-like protein 1 (Homo sapiens), sequence (Q07817 whole entry, looked up): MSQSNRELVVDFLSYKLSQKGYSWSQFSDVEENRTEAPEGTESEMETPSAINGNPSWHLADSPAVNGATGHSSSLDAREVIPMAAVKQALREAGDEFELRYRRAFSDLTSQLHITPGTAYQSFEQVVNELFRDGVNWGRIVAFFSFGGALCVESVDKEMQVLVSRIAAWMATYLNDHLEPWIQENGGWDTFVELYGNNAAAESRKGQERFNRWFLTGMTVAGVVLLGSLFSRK
Induced myeloid leukemia cell differentiation protein Mcl-1 (Homo sapiens), sequence (Q07820 whole entry, looked up): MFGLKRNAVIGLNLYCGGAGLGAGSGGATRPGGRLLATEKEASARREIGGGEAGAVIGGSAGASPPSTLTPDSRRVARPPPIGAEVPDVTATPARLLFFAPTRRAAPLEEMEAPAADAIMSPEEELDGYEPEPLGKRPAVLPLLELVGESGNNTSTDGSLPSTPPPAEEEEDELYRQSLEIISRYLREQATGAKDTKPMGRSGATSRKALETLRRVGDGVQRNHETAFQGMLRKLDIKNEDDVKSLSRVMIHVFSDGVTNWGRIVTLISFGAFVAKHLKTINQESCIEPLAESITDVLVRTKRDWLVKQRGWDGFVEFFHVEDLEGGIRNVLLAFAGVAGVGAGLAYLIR
Peroxisome proliferator-activated receptor gamma (Homo sapiens), sequence (P37231 whole entry, looked up): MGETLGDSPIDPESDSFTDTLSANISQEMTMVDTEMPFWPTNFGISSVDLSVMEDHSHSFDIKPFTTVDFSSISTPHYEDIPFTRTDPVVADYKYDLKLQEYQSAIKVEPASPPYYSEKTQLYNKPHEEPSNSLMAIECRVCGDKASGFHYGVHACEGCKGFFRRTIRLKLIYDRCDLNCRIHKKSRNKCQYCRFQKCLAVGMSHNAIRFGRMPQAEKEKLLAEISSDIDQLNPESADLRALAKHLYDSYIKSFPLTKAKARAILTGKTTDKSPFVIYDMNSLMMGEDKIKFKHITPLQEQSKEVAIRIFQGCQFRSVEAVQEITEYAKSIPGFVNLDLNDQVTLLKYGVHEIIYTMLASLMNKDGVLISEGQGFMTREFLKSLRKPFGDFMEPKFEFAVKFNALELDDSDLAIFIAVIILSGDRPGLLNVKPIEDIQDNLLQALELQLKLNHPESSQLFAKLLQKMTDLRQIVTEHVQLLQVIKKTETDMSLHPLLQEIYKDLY
Peroxisome proliferator-activated receptor gamma (Homo sapiens) + Nuclear receptor coactivator 3 (Homo sapiens), sequence (P37231 whole entry, looked up): as above
Peroxisome proliferator-activated receptor gamma (Homo sapiens) + Nuclear receptor coactivator 3 (Homo sapiens), sequence (Q9Y6Q9 whole entry, looked up): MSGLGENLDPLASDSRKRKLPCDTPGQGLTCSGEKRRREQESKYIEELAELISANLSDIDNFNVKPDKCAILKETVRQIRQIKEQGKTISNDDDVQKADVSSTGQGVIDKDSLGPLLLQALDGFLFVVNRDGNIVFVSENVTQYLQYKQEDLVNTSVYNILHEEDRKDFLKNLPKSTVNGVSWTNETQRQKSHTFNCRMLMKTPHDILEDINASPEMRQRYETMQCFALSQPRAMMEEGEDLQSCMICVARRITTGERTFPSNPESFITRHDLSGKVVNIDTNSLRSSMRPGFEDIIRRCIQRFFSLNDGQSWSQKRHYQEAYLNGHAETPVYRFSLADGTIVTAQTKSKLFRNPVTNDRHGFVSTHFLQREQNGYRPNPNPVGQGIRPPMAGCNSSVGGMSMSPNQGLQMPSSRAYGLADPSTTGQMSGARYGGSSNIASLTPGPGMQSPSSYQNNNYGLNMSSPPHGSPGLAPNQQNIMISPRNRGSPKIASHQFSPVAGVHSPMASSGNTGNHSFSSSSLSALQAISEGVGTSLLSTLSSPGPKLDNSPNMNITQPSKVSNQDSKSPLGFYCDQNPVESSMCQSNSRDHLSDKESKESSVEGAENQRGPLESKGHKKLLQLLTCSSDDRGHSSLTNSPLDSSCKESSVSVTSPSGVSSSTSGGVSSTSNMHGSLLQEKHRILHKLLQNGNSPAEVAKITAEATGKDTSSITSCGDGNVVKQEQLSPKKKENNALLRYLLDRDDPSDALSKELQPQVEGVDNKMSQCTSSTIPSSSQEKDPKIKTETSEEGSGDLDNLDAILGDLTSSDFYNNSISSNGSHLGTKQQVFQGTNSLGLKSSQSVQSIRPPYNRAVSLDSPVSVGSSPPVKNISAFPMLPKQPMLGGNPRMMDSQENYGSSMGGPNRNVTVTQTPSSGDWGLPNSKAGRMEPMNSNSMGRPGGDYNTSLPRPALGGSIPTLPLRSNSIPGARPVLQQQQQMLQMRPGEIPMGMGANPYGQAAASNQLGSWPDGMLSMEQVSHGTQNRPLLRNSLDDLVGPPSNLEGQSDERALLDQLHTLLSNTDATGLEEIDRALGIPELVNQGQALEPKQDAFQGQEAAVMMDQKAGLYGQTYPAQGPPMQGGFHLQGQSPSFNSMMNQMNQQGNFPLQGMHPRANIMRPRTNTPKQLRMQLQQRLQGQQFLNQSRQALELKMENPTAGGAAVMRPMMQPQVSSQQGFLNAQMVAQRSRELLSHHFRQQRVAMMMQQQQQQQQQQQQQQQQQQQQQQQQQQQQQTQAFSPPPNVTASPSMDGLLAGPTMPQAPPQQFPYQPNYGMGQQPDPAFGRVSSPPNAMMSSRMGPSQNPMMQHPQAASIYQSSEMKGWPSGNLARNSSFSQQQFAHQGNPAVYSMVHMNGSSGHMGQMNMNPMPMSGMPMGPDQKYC
(Lyso)-N-acylphosphatidylethanolamine lipase (Mus musculus), sequence (Q8VD66 whole entry, looked up): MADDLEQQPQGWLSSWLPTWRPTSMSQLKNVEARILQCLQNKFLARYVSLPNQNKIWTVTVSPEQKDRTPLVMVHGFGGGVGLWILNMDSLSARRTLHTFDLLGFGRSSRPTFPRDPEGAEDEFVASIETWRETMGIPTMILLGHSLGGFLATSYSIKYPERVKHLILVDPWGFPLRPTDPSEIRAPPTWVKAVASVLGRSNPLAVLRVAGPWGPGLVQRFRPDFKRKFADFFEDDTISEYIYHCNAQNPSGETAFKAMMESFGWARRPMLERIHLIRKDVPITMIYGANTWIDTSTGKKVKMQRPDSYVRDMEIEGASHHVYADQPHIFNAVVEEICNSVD
Protein phosphatase methylesterase 1 (Homo sapiens), sequence (Q9Y570 whole entry, looked up): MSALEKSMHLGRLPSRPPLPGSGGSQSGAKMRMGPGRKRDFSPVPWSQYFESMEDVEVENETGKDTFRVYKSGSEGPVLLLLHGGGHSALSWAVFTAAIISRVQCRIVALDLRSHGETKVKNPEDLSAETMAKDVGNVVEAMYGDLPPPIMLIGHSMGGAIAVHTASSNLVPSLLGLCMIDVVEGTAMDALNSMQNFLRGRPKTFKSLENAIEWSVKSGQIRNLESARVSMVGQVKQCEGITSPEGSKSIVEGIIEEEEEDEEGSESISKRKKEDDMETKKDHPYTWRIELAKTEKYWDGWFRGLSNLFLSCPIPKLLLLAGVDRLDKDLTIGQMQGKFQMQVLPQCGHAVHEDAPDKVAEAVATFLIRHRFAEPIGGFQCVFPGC
Glutathione S-transferase omega-1 (Homo sapiens), sequence (P78417 whole entry, looked up): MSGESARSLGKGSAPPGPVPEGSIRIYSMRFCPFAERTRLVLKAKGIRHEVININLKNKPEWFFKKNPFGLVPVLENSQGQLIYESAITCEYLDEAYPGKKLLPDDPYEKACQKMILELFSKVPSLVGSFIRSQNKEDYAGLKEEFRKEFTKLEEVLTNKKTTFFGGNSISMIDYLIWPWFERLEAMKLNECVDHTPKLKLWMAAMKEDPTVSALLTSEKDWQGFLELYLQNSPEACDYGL
Protein-arginine deiminase type-4 (Homo sapiens), sequence (Q9UM07 whole entry, looked up): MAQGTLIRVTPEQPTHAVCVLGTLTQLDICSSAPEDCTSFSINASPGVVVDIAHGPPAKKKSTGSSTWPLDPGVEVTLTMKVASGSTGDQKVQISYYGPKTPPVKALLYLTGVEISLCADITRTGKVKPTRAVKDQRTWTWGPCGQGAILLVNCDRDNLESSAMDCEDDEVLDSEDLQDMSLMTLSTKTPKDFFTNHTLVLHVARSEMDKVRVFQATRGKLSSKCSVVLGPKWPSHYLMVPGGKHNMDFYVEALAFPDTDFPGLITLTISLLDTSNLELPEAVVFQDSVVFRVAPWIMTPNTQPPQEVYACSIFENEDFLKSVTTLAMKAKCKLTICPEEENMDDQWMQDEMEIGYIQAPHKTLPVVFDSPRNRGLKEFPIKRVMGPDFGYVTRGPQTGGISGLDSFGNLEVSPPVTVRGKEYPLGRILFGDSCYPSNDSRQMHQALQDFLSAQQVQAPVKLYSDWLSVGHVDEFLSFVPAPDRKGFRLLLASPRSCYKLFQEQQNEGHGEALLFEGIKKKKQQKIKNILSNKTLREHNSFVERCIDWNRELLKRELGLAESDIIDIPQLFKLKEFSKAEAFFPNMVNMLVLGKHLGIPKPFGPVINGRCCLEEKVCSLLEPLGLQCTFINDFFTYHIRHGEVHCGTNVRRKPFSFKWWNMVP

One may read the inhibition as the drop in the measured response relative to a control, in per cent. Take `O=C(Oc1ccccc1)Oc1ccc2c(c1)oc(=O)c1ccccc12`: the activation in test [1] is 27.9% (active); in test [2] it was 16.1%; in test [3] it was 19.9%. The activation (reported as inhibition) in [4] is 1.72%. Further, the inhibition in [5] was 6.42%.

As to `Cc1ccccc1-c1n[nH]c(=S)n1/N=C/c1ccc(-c2ccccc2Br)o1`, the results for the activation in [1], in test [2] and in [3] were 33.5% (active), 28.2% (active) and 22.5%, respectively.

For the compound `Cc1cc(C)c2cc(CN(Cc3cccs3)Cc3nnnn3CC3CCCO3)c(=O)[nH]c2c1` (stereo not drawn), the results for the activation in [1], in test [2] and in test [3] were 9.95%, 11.9% and 15%, respectively.

In the case of `Cc1cc(C)nc(S/C=C/C(=O)c2ccccc2)n1`, the inhibition in test [6] is 97.1% (active); in test [7], 19.6%.

Consider `O=C(Nc1ccccc1)c1nnsc1S(=O)(=O)c1ccc(Cl)cc1`, for which the results for the inhibition in [8] and in [9] were 45.8% (active) and 66.7% (active), respectively.

As for `Cc1ccc(/C=N/NC(=O)COc2ccccc2-c2ccccc2)cc1`, the inhibition in test [10] is -0.45%; in [11], -3.63%.

Regarding `COc1ccc(C(=O)Nc2ccccc2C(=O)N/N=C/c2ccc(O)c(OC)c2)cc1`, in test [12], the inhibition was 28.2% (active).

On to `Cc1cccc(NC(=O)c2ccc([N+](=O)[O-])o2)c1`, for which the inhibition is 98% (active) in test [13]; 11.9% (active) in test [14]; 34.5% (active) in [15]; 7.5% in test [16]; 8.19% in test [17]; 66.8% (active) in test [18].

Regarding `COc1cccc(/C=N/Nc2ncc(C(F)(F)F)cc2Cl)c1O`, the inhibition in test [13] is 12.9% (active); in [14], 16.2% (active); in test [15] it was 16.3%; in test [16], 7.89%; in [17], 9.3%; in test [18], 12.8%.

Regarding `Cc1cccc(-c2nc(Nc3ccc(O)cc3)c3ccccc3n2)c1`, the inhibition is 17.7% in [19] and -0.9% in test [12].

Turning to `Oc1oc(-c2ccccc2Br)nc1/C=N/c1ccccn1`, the inhibition in test [19] was 68.7% (active).

Take `O=C(CCn1c(SCC(=O)c2ccccc2)nc2ccccc2c1=O)NCc1ccc(F)cc1`: the inhibition is -13.1% in test [19] and -0.06% in [20].

`Clc1ccccc1CSc1nnc(-c2ccco2)c(-c2ccco2)n1`: the inhibition in test [19] was 1%; in test [21], 23.6%; in [22], 2.03%; in test [23], 27.6%.

For `CCCn1c(O)c(CN2CCCC(C)C2)c(C)c(C#N)c1=O` (stereo not drawn), the inhibition in test [10] was 36.2% (active); in test [11], 39.3%.

Take `COc1ccc(-c2onc3ccc(C(C)=O)cc23)cc1`: the inhibition in [10] was 172% (active).

Regarding `O=c1[nH]c(=S)[nH]c2[nH]c(=S)[nH]c12`, the results for the inhibition in [10] and in [11] were 42.2% (active) and 98.7% (active), respectively.

`O=[N+]([O-])c1cc(Cl)cc(/C=N/NC(=S)Nc2cc(S(=O)(=O)N3CCOCC3)ccc2Cl)c1O`: the inhibition in [19] is 46.8% (active); in [10], 24.4%; in [11], 42.4% (active); in test [22], 125% (active); in test [24] it was -14.9%; in test [25], 38.1% (active). Moreover, the inhibition in test [23] was 77.1% (active).

Take `CC/C(C)=N/Nc1nc2sc3c(c2c(=O)[nH]1)CC(C)(C)OC3`: the inhibition is 34.7% (active) in test [10] and 53.8% (active) in test [11].

Take `Nc1ccc2nn(-c3ccc(Cl)cc3)nc2c1`: the inhibition was -145% in [26] and 4.57% in [27]. Besides, the figures for the activation in [28] and in test [29] were 1.78% and 9.23% (active), respectively.

In the case of `COc1cccc(C2Nc3cccc4cccc(c34)N2)c1`, in [19], the inhibition is 12.6%.
